Test results: PubChem BioAssay (NCI)
The panel holds about 83,000 compounds, 20% with a hit somewhere; the sample as a whole holds those more often.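 Each cell line was grown in a 96-well plate and treated with one concentration of compound for 48 hours. Values below 10 were considered active.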 Values without a mark were called inactive. The source made the active and inactive calls.

Key:
Experiment in all cases: NCI-60 one-dose screen, 48 h (100 = growth as untreated, 0 = no growth, -100 = all killed)
Details in all cases: 10 µM unless noted
NCI-H23 lung = system: NCI-H23 lung
NCI-H226 lung = system: NCI-H226 lung
NCI-H322M lung = system: NCI-H322M lung
HOP-62 NSCLC = system: HOP-62 NSCLC
NCI-H460 lung = system: NCI-H460 lung
HOP-92 NSCLC = system: HOP-92 NSCLC
NCI-H522 lung = system: NCI-H522 lung
A549/ATCC NSCLC = system: A549/ATCC NSCLC
786-0 renal = system: 786-0 renal
COLO 205 colon = system: COLO 205 colon
DU-145 prostate = system: DU-145 prostate
K-562 leukemia = system: K-562 leukemia
MALME-3M melanoma = system: MALME-3M melanoma
MDA-MB-231 breast = system: MDA-MB-231 breast
RXF 393 renal = system: RXF 393 renal
SF-268 CNS = system: SF-268 CNS
SF-295 CNS = system: SF-295 CNS
SF-539 CNS = system: SF-539 CNS
UACC-257 melanoma = system: UACC-257 melanoma
M14 melanoma = system: M14 melanoma

Structure (SMILES) | growth (NCI-H23 lung) | growth (NCI-H226 lung) | growth (NCI-H322M lung) | growth (HOP-62 NSCLC) | growth (NCI-H460 lung) | growth (HOP-92 NSCLC) | growth (NCI-H522 lung) | growth (A549/ATCC NSCLC) | growth (786-0 renal) | growth (COLO 205 colon) | growth (DU-145 prostate) | growth (K-562 leukemia) | growth (MALME-3M melanoma) | growth (MDA-MB-231 breast) | growth (RXF 393 renal) | growth (SF-268 CNS) [%] | growth (SF-295 CNS) | growth (SF-539 CNS) | growth (UACC-257 melanoma) | growth (M14 melanoma)
COc1ccccc1-n1cnc(N)c1C(=O)c1cc(OC)c(OC)c(OC)c1 | 70% | 56.7% | 81.4% | 52.8% | 14.5% | 70.3% | 1.87% (active) | 47.9% | 37.9% | 66.1% | 73.9% | 22% | 50.1% | 64.8% | 33% | 38.5 | 24.9% | 35.6% | 59.8% | 44.5%
N#Cc1c(-c2ccco2)nc2c(c(-c3ccccc3)nn2-c2ccccc2)c1-c1ccc(O)cc1 | 99.7% | 73.3% | 81.9% | -50% (active) | 49.8% | 76.1% | 19.3% | 46.9% | 59.1% | 3.62% (active) | 75.8% | 15.7% | 35% | 82.4% | 101% | 67.6 | 66.6% | 82.5% | 60.6% | 65.6%
OCC1OC(n2cnc3c(Cl)ncnc32)CC1O (stereo not given) | 118% | 97.7% | 101% | 114% | 104% | 89.5% | 101% | 104% | 107% | 104% | 113% | 103% | 97.5% | 106% | 103% | 99.1 | 114% | 96.2% | 110% | 104%
CCN1CCN(C(=O)[C@]23CCC(C)(C)C[C@@H]2C2=CC[C@@H]4[C@@]5(C)C/C(=C/c6cccnc6)C(=O)C(C)(C)[C@@H]5CC[C@@]4(C)[C@]2(C)CC3)CC1 | 27.1% | 32.9% | 62.3% | 44.5% | 12.1% | 9.8% (active) | 28.4% | 13.5% | 50.2% | 25.9% | 50% | 6.69% (active) | 30.3% | 40.7% | -7.84% (active) | 37.6 | 16.7% | 41.5% | 3.05% (active) | 34.4%
Cc1ccc2c(c1)c1nc3cc(C)c(C)cc3nc1n2CCN(C)C | 13.5% | 7.71% (active) | 16.3% | 23.8% | 9.12% (active) | 32.1% | 31.2% | 12.2% | 26.5% | -5.24% (active) | 20.5% | 8.09% (active) | -8.13% (active) | 19.3% | 16.2% | 30.3 | 5.24% (active) | 11.4% | 13.1% | 13.3%
CC1(n2nnnc2N2CCCN(c3ncccc3N)CC2)CCC1 | 103% | 90.4% | 94.2% | 99% | 99.5% | 95.7% | 100% | 107% | 104% | 111% | 109% | 87.8% | 98.6% | 99.9% | 98.2% | 97 | 95.5% | 94.8% | 108% | 97.8%
Cn1cc(-c2csc(-c3cn(CCCN4CCCCC4)c4ccc(Br)cc34)n2)c2cccnc21 | 43.3% | 75.9% | 49.7% | -56.5% (active) | -66.8% (active) | 31.5% | 11.7% | -49% (active) | -75.9% (active) | -79.5% (active) | -26.5% (active) | -63.6% (active) | -25.7% (active) | -50.7% (active) | 23.3% | 46.1 | 31.8% | -73% (active) | 68.1% | -88.1% (active)
O=C1/C(=C\c2ccco2)SC(=S)N1CCc1ccc(O)cc1 | 101% | 101% | 90.6% | 98.1% | 106% | 61.2% | 68.9% | 99.7% | 99.4% | 126% | 67.8% | 84.8% | 82% | 80.5% | 98.3% | 94.8 | 105% | 88.5% | 90.1% | 96%
C=C(C)[C@@H]1CC[C@]2(C(=O)N3CCCNCC3)CC[C@]3(C)[C@H](CC[C@@H]4[C@@]5(C)CCC(=O)C(C)(C)[C@@H]5CC[C@]43C)[C@@H]12 | 98.4% | 90.7% | 102% | 92.9% | 97.7% | 48.4% | 101% | 86.2% | 94.9% | 101% | 93.6% | 78.4% | 99.3% | 88.7% | 81.9% | 84.9 | 104% | 99.9% | 98.4% | 100%
O=P(O)(c1ccccc1)c1ccccc1I | 96.4% | 90% | 94.1% | 94.8% | 97.2% | 83.9% | 80.7% | 71.2% | 109% | 107% | 109% | 93.8% | 87.5% | 97.1% | 102% | 99.8 | 93.7% | 101% | 76.5% | 90.1%
COc1ccc2c(c1)c(-c1nc(-c3cn(C)c4ncccc34)cs1)cn2CCCN1CCCCC1 | 79.4% | 67.1% | 80.3% | 74.9% | -40.4% (active) | 48.7% | 87.7% | 25.2% | -31.3% (active) | -65.8% (active) | 42.9% | -48.4% (active) | 81.1% | 44.2% | 65% | 76.6 | 91.6% | 43.9% | 96% | -85.2% (active)
Cc1ccc(Cc2cnc(NC(=O)/C=C/c3cccc(C)c3)s2)cc1 | 13.3% | 36.8% | 46.1% | 18.5% | 1.93% (active) | 70.4% | 18.6% | 16.1% | 17.8% | -4.26% (active) | 16.2% | 13.7% | 31.4% | 3.61% (active) | -0.16% (active) | 44.7 | -13.6% (active) | -30.1% (active) | 67.7% | -12.4% (active)
COc1cc2nc(Cl)nc(Nc3cccc(C(=O)/C=C/c4ccc(Cl)cc4)c3)c2cc1OC | 80.9% | 88.1% | 83.1% | 86.8% | 91.3% | 78.3% | 77.6% | 78.2% | 64.8% | 86.9% | 88.2% | 11.3% | 88.2% | 73.7% | 62.7% | 85.7 | 80.6% | 50% | 94% | 70.2%
Cc1ccc(Sc2sc(-c3ccccc3)nc2[P+](c2ccccc2)(c2ccccc2)c2ccccc2)cc1 | -12.2% (active) | -3.15% (active) | -19.1% (active) | -0.272% (active) | -19.1% (active) | -40.4% (active) | -5.65% (active) | 6.14% (active) | 6.12% (active) | -25.3% (active) | 10.7% | 2.4% (active) | -22.4% (active) | -29.5% (active) | -21.5% (active) | 15.5 | -20.9% (active) | 11.8% | 2.98% (active) | -7.46% (active)
COc1ccc2c(c1)c(-c1nc(-c3c[nH]c4ncccc34)cs1)cn2CCN | 68% | 70.6% | 57.7% | 58.3% | 45% | 29% | 65.6% | 48.2% | 72.1% | 32.2% | 59.7% | 41.5% | 81.6% | 53.7% | 59.9% | 80.1 | 95.3% | 68.8% | 98.2% | 67.5%
